This is a sample that favours compounds with a hit; in the whole collection about 7.5% have one here.
ELG1 genotox = qHTS screen for small molecules that induce genotoxicity in human embryonic kidney (HEK293T) cells expressing luciferase-tagged ELG1. hit rate 1.3% among 330,000. AID 504466, 2011. HEK293T ELG1-luciferase reporter, luminescence, 16 h. Potency, µM (series often up to 46 µM), hits mostly activators; further: nearly all actives have a fitted effect of over 60% in size
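Luminescence read-out: rising ELG1-luciferase signal, reflecting elevated ELG1 protein under genetic stress, flags genotoxic compounds. Cells were treated for 16 hr at 37 °C before ONE-Glo detection.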
Rab9 promoter act = qHTS Assay for Rab9 Promoter Activators; hit rate 2.8% among 320,000; Potency, µM (highest dose often 9.22 µM), hits mostly activators; Huh7 Rab9 promoter-luciferase reporter, luminescence, 24 h; further: nearly all actives have a fitted effect of over 60% in size
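Luciferase signal after 10 min detection reagent at ambient indicates Rab9 promoter upregulation; stably transfected Huh7 cells were treated 24 h with compound in DMSO at 37 °C, 5% CO2.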
FLuc counter = qHTS profiling assay for firefly luciferase inhibitor/activator using purifed enzyme and Km concentrations of substrates (counterscreen for miR-21 project); Luciferin 4-monooxygenase (Photinus pyralis), P08659; purified FLuc, Km substrates, luminescence inhibition; Potency, µM (doses to about 57.5 µM), actives largely listed as inhibitors; hit rate 6.9% among 360,000; AID 588342, 2011; further: nearly all actives have a fitted effect of over 55% in size
Target sequence (P08659 whole entry, looked up): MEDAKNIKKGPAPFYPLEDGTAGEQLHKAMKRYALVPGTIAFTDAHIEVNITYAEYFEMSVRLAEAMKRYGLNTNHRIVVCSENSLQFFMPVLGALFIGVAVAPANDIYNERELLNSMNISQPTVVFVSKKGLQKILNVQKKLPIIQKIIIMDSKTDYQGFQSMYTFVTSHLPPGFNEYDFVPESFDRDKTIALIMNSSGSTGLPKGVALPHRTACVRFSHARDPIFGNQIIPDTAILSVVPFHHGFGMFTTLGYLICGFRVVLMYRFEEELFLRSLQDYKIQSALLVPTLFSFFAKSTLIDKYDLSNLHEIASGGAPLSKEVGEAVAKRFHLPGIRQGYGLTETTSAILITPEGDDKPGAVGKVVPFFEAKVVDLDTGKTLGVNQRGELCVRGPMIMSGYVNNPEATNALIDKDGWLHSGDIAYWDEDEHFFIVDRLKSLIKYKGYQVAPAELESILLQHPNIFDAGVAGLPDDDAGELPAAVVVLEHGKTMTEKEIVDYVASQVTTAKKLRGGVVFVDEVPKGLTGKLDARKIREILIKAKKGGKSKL
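Purified P. pyralis luciferase, 10 nM final, with Km-level 10 uM D-luciferin and 10 uM ATP in 50 mM Tris acetate pH 7.5, 10 mM Mg acetate, 0.01% Tween-20, 0.05% BSA; 6-point qHTS titration about 60 µM downward; luminescence read.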
SMN2 splice enh = qHTS Assay for Enhancers of SMN2 Splice Variant Expression | HEK293 SMN2-luciferase splicing reporter, luminescence, 30-36 h | hit rate 2.8% among 210,000 | Potency, µM (titrated, usually from 46.1 µM), usual class: activators; further: nearly all actives have a fitted effect of over 55% in size
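qHTS luciferase splicing reporter: luminescence rises when SMN2 exon 7 is included in transfected HEK293 cells. Compound exposure lasted 30-36 h at 37C, with 4.5 mM final sodium butyrate as control, followed by a ONE-Glo read.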
NPC1 prom act = qHTS Assay for NPC1 Promoter Activators; Huh7 NPC1 promoter luciferase reporter, 24 h; Potency, µM (highest dose often 9.22 µM), hits mostly activators; hit rate 2.4% among 320,000; AID 485313, 2010; further: nearly all actives have a fitted effect of over 60% in size
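Cells: Huh7 expressing luciferase under the NPC1 promoter, 1500/well. Seeded 2 h, compound added, incubated 24 h at 37 °C. Luciferase reagent, 10 min ambient, then luminescence.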
Luc counter = Counterscreen for Luciferase (Kinase-Glo TM) Inhibition; Luciferin 4-monooxygenase (Photuris pensylvanica), Q27757; Kinase-Glo luciferase, ATP luminescence, 8 min; Potency, µM (doses to about 38.3 µM), hits mostly inhibitors; hit rate 0.28% among 200,000; further: nearly all actives have a fitted effect of over 60% in size
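Recombinant Kinase-Glo luciferase, 10 uM ATP (linear range), luciferin; imidazole pH 7.2 / KCl / MgCl2 / Tween / BSA buffer; 8 min RT; luminescence.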
A number is an active result; 0 = inactive; ? = inconclusive; - = no result shown; ! = not active in a repeat; [ ] = dose if it differs, or a comment. The call rests on the fitted dose curve; in most records, active means well fitted curve in the direction sought with a large enough effect; inconclusive means small, poorly fitted or top-dose-only effect, or another doubt; inactive means no such curve, though single readings can be large; an effect the other way counts as inactive or inconclusive.

SMILES	ELG1 genotox	Rab9 promoter act	FLuc counter	SMN2 splice enh	NPC1 prom act	Luc counter
CC(CC(=O)NCc1ccc(Cl)cc1Cl)CC1=NS(=O)(=O)c2ccccc2N1 (stereo unspecified)	-	-	0	-	-	-
O=C(NC1CCN(Cc2ccccc2)CC1)c1ccc(-n2c(=O)c(=O)[nH]c3ccccc32)cc1	-	-	-	-	-	0
O=C(NCCC1CC1(Cl)Cl)Nc1ccccc1 (stereo unspecified)	0	0	?	-	0	-
C#C[C@]1(O)CCC2C3CCC4=Cc5oncc5C[C@@]4(C)C3CC[C@@]21C (stereo partly specified)	-	-	-	0	-	0
COc1ccccc1-c1ccc(SCc2cccc(F)c2)nn1	0	0	23.9µM	0	0	0
CCOc1ccccc1NC(=O)N(Cc1ccc(C)o1)C1CCN(C(C)=O)CC1	-	-	0	-	-	-
CCCS(=O)(=O)Nc1cc(-c2cn3ccc(C)cc3n2)ccc1C	-	-	9.53µM	0	-	-
O=C(N/N=C/c1cn(-c2ccccc2)nc1-c1cccs1)c1ccncc1	0	0	10.7µM	0	0	0
O=C(Nc1ccc2ccccc2n1)c1ccccc1	?	0.89µM	2.4µM	-	2.2µM	-
COc1ccc(C(=O)Oc2ccc3oc(=O)sc3c2)cc1	?	0	10.7µM	0	0	0
O=C(O)c1cccc(NC(=O)c2cccc(S(=O)(=O)N3CCc4ccccc4C3)c2)c1	0	0	21.3µM	0	0	0
COc1ccc(OCC(=O)Nc2cccc(NC(=O)c3ccco3)c2)cc1	0	0	12µM	-	0	0
O=C(NCc1csc(-c2ccccc2)n1)c1cc(F)cc2c1OCOC2	0	?	19µM	-	?	-
Clc1ccc(OCc2noc(-c3ccsc3)n2)c(Cl)c1	?	3.98µM	4.26µM	-	2µM	-
COc1ccc(-c2cc(=O)c3cc(OC)ccc3o2)cc1	?	0.251µM	0.213µM	0.891µM!	0.501µM	0
Cc1cc(N)n2ncc(-c3ccccc3)c2n1	10µM	1.6µM	9.5µM	16µM	2.8µM	0
COc1cc(C(=O)NCc2nc3cccnc3n2Cc2ccc(C)cc2)cc(OC)c1OC	-	-	0	-	-	-
COc1ccc(CNC(=O)c2c3c(nc4ccccc24)C(=O)N(C2CCCCC2)C3)cc1	-	-	0	-	-	-
COc1ccc(C(=S)N2CCC(C(N)=O)CC2)cc1Br	0	0	0	0	0	0
COc1ccc(C(=O)Oc2ccc3ccc(=O)oc3c2)cc1	0	0	2.69µM	-	0	-
CC(CN1C(C)CCCC1C)OC(=O)c1ccc(Cl)cc1Cl (stereo unspecified)	0	0	0	0	0	0
CCOCC(O)CNC(=O)c1ccc2nc(Cc3ccc(OC)c(OC)c3)oc2c1 (stereo unspecified)	0	0	0	-	?	-
O=C(Nc1ccc2c(c1)C(=O)NC2=O)c1ccc(Cl)s1	0	0	0	-	0	-
COc1ccc(NC(=O)CCc2c(C)nc3c(-c4ccccc4)c(C)nn3c2C)cc1Cl	-	-	0	0	-	-
O=C(CSC1=NCCS1)N1CCc2ccccc21	8.2µM	4µM	13µM	?	?	0
SMILES	ELG1 genotox	Rab9 promoter act	FLuc counter	SMN2 splice enh	NPC1 prom act	Luc counter
Cc1cccc(NC(=O)/C(C#N)=C/c2ccccc2O)n1	16.4µM	3.98µM	0.601µM	-	3.55µM	-
O=C(Nc1ccc(C(=O)O)cc1)Nc1cccc2ccccc12	0	0	?	-	0	-
CC(C)C(=O)N1CCN(c2ccc(NC(=O)c3cccs3)cc2Cl)CC1	0	0	?	-	0	0
CCOc1ccc(C(C(=O)NCC2CCCO2)N(Cc2cccs2)C(=O)c2snc(C(N)=O)c2N)cc1 (stereo unspecified)	0	0	0	-	0	-
c1cncc(CSc2ccc(-c3cccs3)nn2)c1	0	3.5µM	17µM	0	?	0
O=c1oc2ccccc2nc1/C=C(O)/C=C\c1ccccc1	0	0	0	0	0	0
Cc1ccc2c(CC(=O)N3CCN(c4cccc(Cl)c4)CC3)coc2c1	-	-	0	0	-	-
CC(=O)Nc1ccc(NC(=O)c2cc(-c3cc(C)cc(C)c3O)n[nH]2)cc1	0	0	3.4µM	-	0	-
Cc1ccnc(NC(=O)c2sc3ccccc3c2Cl)c1	0.92µM	0.32µM	0.12µM	3.2µM	0.1µM	0
CCOc1ccc2nc(NC(=O)Nc3cccs3)sc2c1	2.6µM	1.6µM	0.76µM	2.8µM	?	0
O=c1oc2cc(OCc3c(F)cccc3Cl)ccc2cc1-c1ccccn1	0	0	0	0	0	0
CC(C)(C)NC(=S)NCCc1ccccc1	?	1.8µM	11µM	-	3.2µM	-
CNc1ccccc(-c2ccc3ccccc3n2)c1=O	?	3.55µM	9.53µM	11.2µM	?	0
CC(C)OCCCNc1ncnc2c1cnn2-c1ccccc1	0	0.45µM	4.3µM	0	1.4µM	0
CNS(=O)(=O)c1cc(-c2nnc(Nc3cc(C)ccc3C)c3ccccc23)ccc1C	-	-	0	0	-	-
Nc1[nH]nc2nc(NCc3ccccc3)c3c(c12)CCN(Cc1ccccc1)C3	0	0	0	25.1µM	0	0
COc1ccc(Nc2oc(/C=C/c3cc(OC)c(OC)c(OC)c3)nc2C#N)cc1	-	-	0	0	-	-
CC1CC(C)CN(C(=O)COC(=O)c2ccc(S(=O)(=O)N(C)c3ccccc3)cc2)C1 (stereo unspecified)	0	-	-	-	-	-
O=C(CCn1c(=O)sc2ccccc21)Nc1nccs1	?	0	13µM	0	0	0
O=C(/C=C/c1ccc(F)cc1)N1CCCN(C(=O)/C=C/c2ccc(F)cc2)CC1	0	0	?	0	0	0
O=C(Nc1ccc(Cl)cc1)c1ccc(Br)cc1F	3.26µM	1µM	3.01µM	14.1µM	1.41µM	0
CCOc1ncccc1C(=O)OCC(=O)c1cc(OC)ccc1OC	0	0	0	0	0	0
CC1=C(c2ccc(C)c(C)c2)S(=O)(=O)N=C1N1CCN(c2cccc(C(F)(F)F)c2)CC1	-	-	0	-	-	-
Cc1ccc(-c2nn(-c3ccccc3)cc2C(=O)Nc2ccc(C(=O)O)cc2)cc1	0	?	1.1µM	18µM	0	0
NC(=NCc1ccc(Cl)cc1Cl)NC(=O)c1nc(Cl)c(N)nc1N	-	-	-	0	-	-
SMILES	ELG1 genotox	Rab9 promoter act	FLuc counter	SMN2 splice enh	NPC1 prom act	Luc counter
CCc1cccc(NC(=O)Cn2cc(C(=O)c3ccncc3)c(=O)c3cc(C)c(C)cc32)c1	-	-	0	-	-	-
CCOC(=O)C1CCN(C(=O)c2cc(COc3ccc(OC)c4ccccc34)on2)CC1	?	3.5µM	15µM	-	?	-
Fc1ccc(-n2ncc3c(N4CCCCCC4)ncnc32)cc1	-	-	0.95µM	-	-	-
O=C1Nc2ccccc2N=C(c2ccccc2)C1Br (stereo unspecified)	0	0	0	-	0	0
O=C(Nc1ccc2oc(-c3ccccc3)nc2c1)c1ccc2ccccc2c1	-	-	0	0	-	-
COc1cc(-c2ccno2)ccc1S(=O)(=O)N1CCN(c2ccc(F)cc2)CC1	-	-	0	-	-	-
CCc1ccc(C(=O)N/N=C/c2cccc3ccccc23)nc1	?	0	5.4µM	?	0	0
